Reference: PubChem BioAssay (NCI)
Compounds without any hit were thinned out: in the full panel of roughly 79,000, 15% have a hit. Calls of active or inactive are those of the source. Cut-off read from the data, not from the text of the source: active = growth inhibition above about 70%; inactive = the rest.

How the values were obtained:
[1] = NCI Yeast Anticancer Drug Screen. Data for the rad52 strain (AID 147);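 note: 0% = growth of vehicle-treated control cultures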; conditions: S. cerevisiae rad52 mutant growth inhibition, stronger effect = higher value
How it was run: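 Growth of repair-deficient yeast cells was compared between compound-treated and vehicle-treated cultures to give percent inhibition.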

[2] = NCI Yeast Anticancer Drug Screen. Data for the wt1 strain (AID 149);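 note: 0% = growth of vehicle-treated wt1 cultures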; conditions: S. cerevisiae wt1 strain (SPY 50644) growth inhibition, stronger effect = higher value
How it was run: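 Growth inhibition read against vehicle controls after compound exposure of the wt1 yeast strain.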

[3] = NCI Yeast Anticancer Drug Screen. Data for the rad50EPP+ strain (AID 151);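 note: 0% = growth of vehicle-treated control cultures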; conditions: S. cerevisiae rad50 mutant strain, stronger effect = higher value
How it was run: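 Measured: growth inhibition of rad50EPP+ yeast. Reference: vehicle-treated controls. Screen uses strains with defined genetic alterations in DNA damage repair or cell cycle control.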

[4] = NCI Yeast Anticancer Drug Screen. Data for the mgt1 strain (AID 153); conditions: S. cerevisiae mgt1 mutant growth inhibition, stronger effect = higher value
How it was run: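 Compounds were applied to mgt1 mutant yeast, and growth was then compared against vehicle-treated control cultures to give percent inhibition.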

[5] = NCI Yeast Anticancer Drug Screen. Data for the rad50 strain (AID 155);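 note: 0% = growth of vehicle-only cultures of the same strain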; conditions: S. cerevisiae rad50 strain growth inhibition, stronger effect = higher value
How it was run: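 Readout: growth inhibition relative to vehicle-treated cultures. Compound exposure was carried out in a genetically defined yeast strain deficient in DNA damage repair.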

[6] = NCI Yeast Anticancer Drug Screen. Data for the mec2-1 strain (AID 157); conditions: S. cerevisiae mec2-1 strain, stronger effect = higher value
How it was run: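 Compounds were applied to mec2-1 yeast cells. Their growth was then compared with that of vehicle-treated cultures to give growth inhibition.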

[7] = NCI Yeast Anticancer Drug Screen. Data for the rad14 strain (AID 159);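 note: 0% = growth of vehicle-treated control cultures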; conditions: S. cerevisiae rad14 strain growth inhibition, stronger effect = higher value
How it was run: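 Growth inhibition vs vehicle controls; genetically altered yeast strain (DNA damage repair defect) treated with test compounds.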

[8] = NCI Yeast Anticancer Drug Screen. Data for the sgs1 mgt1 strain (AID 161);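 note: 0% = growth of cultures given vehicle only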; conditions: S. cerevisiae sgs1 mgt1 strain, stronger effect = higher value
How it was run: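 This yeast growth screen uses a strain with defined DNA-repair lesions; compound-treated growth is compared with vehicle-treated growth.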

[9] = NCI Yeast Anticancer Drug Screen. Data for the CLN2oe strain (AID 163);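 note: 0% = growth of vehicle-only control cultures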; conditions: S. cerevisiae CLN2oe strain, stronger effect = higher value
How it was run: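 Cells of an engineered yeast line with disturbed cell-cycle regulation are treated with compound. Inhibition of growth is then calculated relative to the vehicle-treated reference.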

[10] = NCI Yeast Anticancer Drug Screen. Data for the cln2 rad14 strain (AID 165);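 note: 0% = growth equal to vehicle treated cultures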; conditions: S. cerevisiae cln2 rad14 strain, stronger effect = higher value
How it was run: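 Strain: cln2 rad14 yeast, altered in cell cycle control and DNA damage repair. Read-out: growth inhibition vs vehicle.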

[11] = NCI Yeast Anticancer Drug Screen. Data for the bub3 strain (AID 167); conditions: S. cerevisiae bub3 mutant strain, stronger effect = higher value
How it was run: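 Readout: yeast growth inhibition, expressed relative to vehicle-only wells. The test organism is a mutant strain from a panel with lesions in DNA repair or checkpoint genes.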

[12] = NCI Yeast Anticancer Drug Screen. Data for the wt2 strain (AID 169);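 note: 0% = growth of vehicle-treated yeast cultures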; conditions: S. cerevisiae wt2 strain growth inhibition, stronger effect = higher value
How it was run: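 Growth of compound-treated yeast is measured and expressed as inhibition relative to vehicle-only controls.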

[13] = NCI Yeast Anticancer Drug Screen. Data for the mlh1 strain (AID 171);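 note: 0% = growth of vehicle-treated control cultures of the same strain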; conditions: S. cerevisiae mlh1 strain growth inhibition, stronger effect = higher value
How it was run: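 Test agents were incubated with yeast bearing a defined DNA damage repair or cell cycle control alteration; values are growth inhibition normalised to vehicle-treated cultures.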

[14] = NCI Yeast Anticancer Drug Screen. Data for the mlh1 rad18 strain (AID 175); conditions: S. cerevisiae mlh1 rad18 strain growth inhibition, stronger effect = higher value
How it was run: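 A repair-deficient yeast strain is exposed to test compound, and growth is scored relative to vehicle-treated controls.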

[15] = NCI Yeast Anticancer Drug Screen. Data for the rad18 strain (AID 177); conditions: S. cerevisiae rad18 mutant growth inhibition, stronger effect = higher value
How it was run: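 DNA-repair-defective yeast; compound treatment; growth inhibition scored against vehicle.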

[16] = at 5.0 µM (retest, dose inferred, filed as 0.5)
[17] = at 50.0 µM (retest, dose inferred, filed as 5.0)

Measured: growth inhibition

O=C1OC(C2=CC(=O)c3ccccc3C2=O)C(Cl)=C1Cl (stereo unspecified)
inactive: [1]; at 1.2 µM 3% | [1]; at 3.7 µM 15% | [1]; at 11.0 µM 46% | [2]; at 1.2 µM 1% | [2]; at 3.7 µM 9% | [2]; at 11.0 µM 9% | [2]; at 33.0 µM 14% | [2]; at 100.0 µM 28% | [3]; at 1.2 µM 3% | [3]; at 3.7 µM 13% | [3]; at 11.0 µM 47% | [4]; at 1.2 µM -1% | [4]; at 3.7 µM 0% | [4]; at 11.0 µM 1% | [4]; at 33.0 µM 12% | [4]; at 100.0 µM 24% | [5]; at 1.2 µM 0% | [5]; at 3.7 µM 1% | [5]; [16] 5% | [5]; at 11.0 µM 11% | [5]; at 33.0 µM 30% | [5]; [17] 44% | [5]; at 100.0 µM 47% | [6]; at 1.2 µM -1% | [6]; at 3.7 µM 6% | [6]; [16] 1% | [6]; at 11.0 µM 14% | [6]; at 33.0 µM 34% | [6]; [17] 47% | [6]; at 100.0 µM 56% | [7]; at 1.2 µM 0% | [7]; at 3.7 µM 4% | [7]; at 11.0 µM 12% | [7]; at 33.0 µM 37% | [7]; at 100.0 µM 69% | [8]; [16] 17% | [9]; at 1.2 µM -2% | [9]; at 3.7 µM -13% | [9]; at 11.0 µM -4% | [9]; at 33.0 µM 12% | [9]; at 100.0 µM 30% | [10]; [16] 0% | [10]; [17] 51% | [11]; at 1.2 µM 3% | [11]; at 3.7 µM -1% | [11]; [16] -1% | [11]; at 11.0 µM -2% | [11]; at 33.0 µM 2% | [11]; [17] 6% | [11]; at 50.0 µM 57.4% | [11]; at 100.0 µM 12% | [12]; at 1.2 µM 1% | [12]; at 3.7 µM 1% | [12]; at 11.0 µM 4% | [12]; at 33.0 µM 13% | [12]; at 100.0 µM 36% | [13]; at 1.2 µM -2% | [13]; at 3.7 µM 3% | [13]; at 11.0 µM 6% | [13]; at 33.0 µM 22% | [13]; at 100.0 µM 13% | [14]; [16] 11% | [15]; at 1.2 µM 31%
active: [1]; at 33.0 µM 89% | [1]; at 100.0 µM 91% | [3]; at 33.0 µM 81% | [3]; at 100.0 µM 82% | [5]; at 50.0 µM 86.3% | [6]; at 50.0 µM 80.9% | [8]; [17] 78% | [8]; at 50.0 µM 95.5% | [10]; at 50.0 µM 95.3% | [14]; [17] 77% | [14]; at 50.0 µM 94.8% | [15]; at 3.7 µM 79% | [15]; at 11.0 µM 92% | [15]; at 33.0 µM 95% | [15]; at 100.0 µM 94%

COc1ccc([N+](=O)[O-])c2c(NCCCN(C)C)c3ccccc3nc12
inactive: [1]; at 1.2 µM 15% | [1]; at 3.7 µM 30% | [1]; at 11.0 µM 58% | [2]; at 1.2 µM 1% | [2]; at 3.7 µM 1% | [2]; at 11.0 µM 3% | [2]; at 33.0 µM 9% | [2]; at 100.0 µM 23% | [3]; at 1.2 µM -3% | [3]; at 3.7 µM 3% | [3]; at 11.0 µM 13% | [3]; at 33.0 µM 22% | [3]; at 100.0 µM 45% | [4]; at 1.2 µM 2% | [4]; at 3.7 µM 2% | [4]; at 11.0 µM 6% | [4]; at 33.0 µM 10% | [4]; at 100.0 µM 42% | [5]; at 1.2 µM 5% | [5]; at 3.7 µM -1% | [5]; [16] 16% | [5]; at 11.0 µM 11% | [5]; at 33.0 µM 50% | [5]; at 50.0 µM 49.1% | [6]; at 1.2 µM 4% | [6]; at 3.7 µM 4% | [6]; [16] -3% | [6]; at 11.0 µM 12% | [6]; at 33.0 µM 47% | [6]; at 50.0 µM 12.9% | [7]; at 1.2 µM 4% | [7]; at 3.7 µM 10% | [7]; at 11.0 µM 29% | [8]; [16] 5% | [8]; at 50.0 µM 46.8% | [9]; at 1.2 µM -3% | [9]; at 3.7 µM 3% | [9]; at 11.0 µM 2% | [9]; at 33.0 µM 8% | [9]; at 100.0 µM 25% | [10]; [16] 42% | [10]; at 50.0 µM 66.2% | [11]; at 1.2 µM -2% | [11]; at 3.7 µM -2% | [11]; at 11.0 µM -4% | [11]; at 33.0 µM 1% | [11]; at 50.0 µM -29% | [11]; at 100.0 µM 9% | [12]; at 1.2 µM 1% | [12]; at 3.7 µM 2% | [12]; at 11.0 µM 5% | [12]; at 33.0 µM 17% | [12]; at 100.0 µM 38% | [13]; at 1.2 µM 0% | [13]; at 3.7 µM 2% | [13]; at 11.0 µM 4% | [13]; at 33.0 µM 19% | [13]; at 100.0 µM 45% | [14]; [16] 7% | [14]; at 50.0 µM 68.5% | [15]; at 1.2 µM 62%
active: [1]; at 33.0 µM 72% | [1]; at 100.0 µM 89% | [5]; [17] 90% | [5]; at 100.0 µM 71% | [6]; [17] 99% | [6]; at 100.0 µM 85% | [7]; at 33.0 µM 80% | [7]; at 100.0 µM 94% | [8]; [17] 79% | [10]; [17] 98% | [11]; [16] 91% | [11]; [17] 100% | [14]; [17] 98% | [15]; at 3.7 µM 82% | [15]; at 11.0 µM 90% | [15]; at 33.0 µM 93% | [15]; at 100.0 µM 95%

Cc1cc(S(=O)(=O)Nc2nnc3cnc4ccccc4n23)c(S)cc1Cl
inactive: [1]; at 1.2 µM -1% | [1]; at 3.7 µM 0% | [1]; at 11.0 µM 4% | [1]; at 33.0 µM 17% | [1]; at 100.0 µM 43% | [2]; at 1.2 µM -1% | [2]; at 3.7 µM -3% | [2]; at 11.0 µM 4% | [2]; at 33.0 µM 11% | [2]; at 100.0 µM 28% | [3]; at 1.2 µM -3% | [3]; at 3.7 µM -16% | [3]; at 11.0 µM -25% | [3]; at 33.0 µM -57% | [3]; at 100.0 µM -59% | [4]; at 1.2 µM -2% | [4]; at 3.7 µM -2% | [4]; at 11.0 µM -1% | [4]; at 33.0 µM 26% | [4]; at 100.0 µM 34% | [5]; at 1.2 µM 0% | [5]; at 3.7 µM 0% | [5]; [16] -3% | [5]; at 11.0 µM 2% | [5]; at 33.0 µM 12% | [5]; [17] 60% | [5]; at 50.0 µM -14.9% | [5]; at 100.0 µM 37% | [6]; at 1.2 µM -1% | [6]; at 3.7 µM 0%
